34 compounds from PubChem BioAssay (NCATS) can be followed below.

Unmarked numbers belong to inactive results. Inconclusive results are not listed. Activity calls are given as the source filed them. Unless noted, calls come from the whole dose curve; as a rule, active = well fitted curve in the direction sought with a large enough effect; inconclusive = small, poorly fitted or top-dose-only effect, or another doubt; inactive = no such curve, though single readings can be large; an effect the other way counts as inactive or inconclusive.

For experiment [1], the target named is Peroxisome proliferator-activated receptor alpha (Homo sapiens) (UniProt Q07869). In words: qHTS assay for small molecule agonists of the peroxisome proliferator-activated receptor alpha (PPARalpha) signaling pathway (AID 651778). Note: % of control where 0% means no effect. To be noted: PathHunter PPARalpha complementation, chemiluminescence, 6 h; max response: active compounds read high. In short, it runs like this: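 Chemiluminescence from complemented enzyme reported PPARalpha activation in cells after 6 hr of compound treatment at 37 C. The detection reagent was incubated for 60 min at room temperature, and compounds were scored as agonists.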
Chain of Peroxisome proliferator-activated receptor alpha (Homo sapiens) (Q07869 whole entry, looked up): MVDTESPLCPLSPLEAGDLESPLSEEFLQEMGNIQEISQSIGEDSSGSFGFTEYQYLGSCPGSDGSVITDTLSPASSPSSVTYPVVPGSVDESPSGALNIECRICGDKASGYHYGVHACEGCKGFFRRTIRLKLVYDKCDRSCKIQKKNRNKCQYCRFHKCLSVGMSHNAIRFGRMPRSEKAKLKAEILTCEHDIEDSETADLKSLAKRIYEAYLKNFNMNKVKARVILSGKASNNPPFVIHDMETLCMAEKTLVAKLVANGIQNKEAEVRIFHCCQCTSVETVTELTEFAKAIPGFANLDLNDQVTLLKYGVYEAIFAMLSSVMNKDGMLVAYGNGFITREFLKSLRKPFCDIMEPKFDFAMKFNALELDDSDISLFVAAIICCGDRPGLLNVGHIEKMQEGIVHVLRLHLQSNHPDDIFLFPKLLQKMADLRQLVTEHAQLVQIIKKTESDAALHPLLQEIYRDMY

The nature of experiment [2]: qHTS assay for small molecule agonists of the antioxidant response element (ARE) signaling pathway measured by Nrf2-dependant transcriptional activity (AID 720636; active = well fitted curve in the direction sought with a large enough effect in the repeat runs; an effect the other way counts as inactive or inconclusive; note: potency is the fitted concentration of half-maximal effect). In short, it runs like this:
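Nrf2-dependent transcription is measured in ARE-luc HepG2 cells: compound is applied for 16 hr at 37 C after a 6 hr attachment period, and luciferase activity is quantified by luminescence using ONE-Glo.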

Experiment [3] is described as follows: qHTS assay for small molecule antagonists of the retinoid-related orphan receptor gamma (ROR-gamma) signaling pathway - cell viability counter screen (AID 720652; active = well fitted curve in the direction sought with a large enough effect in the repeat runs; an effect the other way counts as inactive or inconclusive;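 note: CHO reporter cells with doxycycline-induced ROR-gamma expression; series mostly up to about 92 µM; compound exposure lasted 16 hr before ATP read; % is set by controls: 0 for no effect and ±100 for the full control effect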). In short, it runs like this:
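Cytotoxicity counter screen: intracellular ATP (CellTiter-Glo luminescence) measured in the doxycycline-induced CHO RORE-luciferase reporter line after 16 hr compound exposure at 37 C, 5% CO2.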

Experiment [4] has as its target Arylsulfatase A (Homo sapiens) (UniProt P15289). In words: qHTS screen for enhancers of Arylsulfatase A (ASA1): LOPAC Validation Assay (AID 720538). The conditions noted are these: outcome: dose series up to 57.5 µM. In short, it runs like this: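 First, ASA-I179S fibroblasts from an MLD patient adhered for 6 hrs. Next, compounds were added for 48h. Then pNCS substrate (0.5mM final) with lysis buffer reacted 14h at room temperature before NaOH stop and fluorescence measurement.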

Experiment [5] is described as follows: qHTS for compounds that reverse cellular toxicity of Amyloid beta (A-beta) peptide in yeast: LOPAC Validation Assay (AID 720559).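 Note: plate controls were DMSO for no effect and equimolar ferric chloride plus clioquinol rescue for full effect.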 In short, it runs like this: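 Activity is expressed relative to DMSO and an equimolar ferric chloride/clioquinol mix. Compounds were pinned into medium with A-beta-expressing yeast, grown 48 hr at 30 C, then read by absorbance at 600 nm.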

The nature of experiment [6]: qHTS for Activators of Parkin Expression: LOPAC Validation Assay (NLuc Reporter) (AID 720572). In short, it runs like this: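 Compound effects on Parkin promoter activity were measured as NanoLuc luminescence after 24 h at 37 C. The neuronal reporter line also carried FLuc, which was read first. LOPAC compounds were tested at 7 concentrations, with normalization to DMSO (0%) and positive control (100%).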

A short description of experiment [7]: qHTS for Activators of Parkin Expression: LOPAC Validation Assay (FLuc Reporter) (AID 720573). In short, it runs like this:
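A neuronal cell line harbouring FLuc and NLuc reporters behind the Parkin promoter was exposed to compounds for 24 h. Firefly luciferase signal, measured after 10 min with detection reagent, was scaled to DMSO and positive-control wells.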

Chain of Arylsulfatase A (Homo sapiens) (P15289 whole entry, looked up): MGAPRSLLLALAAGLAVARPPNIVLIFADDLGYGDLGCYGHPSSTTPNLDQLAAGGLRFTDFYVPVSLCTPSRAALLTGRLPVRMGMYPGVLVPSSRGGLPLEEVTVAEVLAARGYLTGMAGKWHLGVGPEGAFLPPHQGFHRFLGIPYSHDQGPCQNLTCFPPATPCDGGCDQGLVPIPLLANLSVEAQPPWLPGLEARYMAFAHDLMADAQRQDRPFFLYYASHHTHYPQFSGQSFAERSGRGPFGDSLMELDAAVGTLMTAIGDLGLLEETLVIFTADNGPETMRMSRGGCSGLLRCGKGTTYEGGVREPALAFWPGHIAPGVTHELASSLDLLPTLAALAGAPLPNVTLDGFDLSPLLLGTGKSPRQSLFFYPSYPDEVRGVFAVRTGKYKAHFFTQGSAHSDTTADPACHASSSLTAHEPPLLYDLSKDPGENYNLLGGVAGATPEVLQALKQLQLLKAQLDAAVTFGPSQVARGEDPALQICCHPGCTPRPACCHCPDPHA

Turning to `O=C(O)COc1ccccc1`, the max response in experiment [1] was -1.23%. The Potency entry in experiment [2] and in experiment [3] was “inactive” throughout.
Regarding `Cn1cnc(CCN)c1`, the result in experiment [4], in experiment [5], in experiment [6] and in experiment [7] was inactive.
Consider `CCCN1CCO[C@@H]2c3cc(O)ccc3OC[C@H]21`, for which the result in experiment [4], in experiment [5], in experiment [6] and in experiment [7] was inactive.
Consider `[Cl][In]([Cl])[Cl]`, for which the Potency in experiment [2] is 42.2 µM (active).
Consider `C[C@@H]1O[C@H](C[N+](C)(C)C)C[C@H]1O`, for which the call in experiment [5], in experiment [6] and in experiment [7] was inactive.
Consider `Oc1ccc2c3c1O[C@H]1c4[nH]c5c(c4C[C@@]4(O)[C@@H](C2)N(CC2CC2)CC[C@]314)C[C@@]1(O)[C@H]2Cc3ccc(O)c4c3[C@@]1(CCN2CC1CC1)[C@H]5O4`, for which the result in experiment [4], in experiment [5], in experiment [6] and in experiment [7] was inactive.
On to `CC1=NN=C(c2ccc(N)cc2)c2cc3c(cc2C1)OCO3`, for which the outcome in experiment [4], in experiment [5], in experiment [6] and in experiment [7] was inactive.
Consider `CC[C@@]1(O)C(=O)OCc2c1cc1n(c2=O)Cc2cc3ccccc3nc2-1`, for which the outcome in experiment [4], in experiment [5], in experiment [6] and in experiment [7] was inactive.
In the case of `CNCCc1ccc(O)c(O)c1`, the compound was classed as inactive in experiment [5], in experiment [6] and in experiment [7].
Consider `CC(C)Oc1cccnc1N(C)C1CCN(Cc2ccccc2)CC1`, for which the outcome in experiment [4], in experiment [5], in experiment [6] and in experiment [7] was inactive.
As for `C/C=C(/C)C(=O)O[C@H]1C(C)=C2[C@H]([C@@H]1OC(=O)CCCCCCC)[C@@](C)(OC(C)=O)C[C@H](OC(=O)CCC)[C@@]1(O)[C@H]2OC(=O)[C@@]1(C)O`, the result in experiment [4], in experiment [5], in experiment [6] and in experiment [7] was inactive.
In the case of `CCCCc1ccc(C(=O)O)nc1`, the outcome in experiment [4], in experiment [5], in experiment [6] and in experiment [7] was inactive.
In the case of `S=C(NC1CCCCC1)N1CCC(c2cnc[nH]2)CC1`, the result in experiment [4], in experiment [5], in experiment [6] and in experiment [7] was inactive.
With `C=CCN1CC[C@]23CCCCC2[C@H]1Cc1ccc(O)cc13` (some centres undefined), in experiment [4], the outcome is “inactive; inhibitor; fitted 0.0301 uM”. Further, the call in experiment [5], in experiment [6] and in experiment [7] was inactive.
As for `c1ccc(C2(c3ccccc3)CC2C2=NCCN2)cc1` (centres undefined), the compound was classed as inactive in experiment [5], in experiment [6] and in experiment [7].
For `NCCc1c[nH]c2ccccc12`, the call in experiment [5], in experiment [6] and in experiment [7] was inactive.
As to `O=C(O)CC[N+](=O)[O-]`, the result in experiment [4], in experiment [5], in experiment [6] and in experiment [7] was inactive.
In the case of `Cc1nccc2c1[nH]c1ccccc12`, the result in experiment [4], in experiment [5], in experiment [6] and in experiment [7] was inactive.
`Cc1c(C(=O)c2cccc3ccccc23)c2cccc3c2n1[C@H](CN1CCOCC1)CO3`: the call in experiment [5], in experiment [6] and in experiment [7] was inactive.
With `CCCCCC[C@H]1C(=O)O[C@H](C)[C@H](NC(=O)c2cccc(NC=O)c2O)C(=O)O[C@@H](C)[C@@H]1OC(=O)CC(C)C`, the Potency result in experiment [2] is “inactive”.
Turning to `O=C(Cc1ccc(Cl)c(Cl)c1)N1CCCCC1CN1CCCC1` (centres undefined), the result in experiment [4], in experiment [5], in experiment [6] and in experiment [7] was inactive.
Take `CCCN1CCC[C@H](c2cccc(O)c2)C1`: the compound was classed as inactive in experiment [5], in experiment [6] and in experiment [7].
For the compound `NC(CCP(=O)(O)O)C(=O)O` (centres undefined), the outcome in experiment [4], in experiment [5], in experiment [6] and in experiment [7] was inactive.
In the case of `COC(=O)[C@@H](N)CCCN=C(N)N[N+](=O)[O-]`, the result in experiment [4], in experiment [5], in experiment [6] and in experiment [7] was inactive.
As to `c1ccc2occc2c1`, the Potency entry in experiment [2] was “inactive”.
Take `O=C(N[C@H]1CN2CCC1CC2)c1ccc(Cl)cc1`: the result in experiment [4], in experiment [5], in experiment [6] and in experiment [7] was inactive.
With `c1ccc2sc(C3(N4CCCCC4)CCCCC3)cc2c1`, the call in experiment [5], in experiment [6] and in experiment [7] was inactive.
Turning to `NC(=O)CN1CC(O)CC1=O` (centres undefined), the outcome in experiment [4], in experiment [5], in experiment [6] and in experiment [7] was inactive.
As to `CN1C2CCC1CC(OC(=O)c1cc(Cl)cc(Cl)c1)C2` (centres undefined), the outcome in experiment [4], in experiment [5], in experiment [6] and in experiment [7] was inactive.
For the compound `NCCc1c[nH]c2ccc(O)cc12`, the outcome in experiment [4] is “inactive; inhibitor; fitted 4.2562 uM”. Also, the call in experiment [5], in experiment [6] and in experiment [7] was inactive.
On to `NC1CCc2cc(O)c(O)cc2C1` (centres undefined), for which the result in experiment [4], in experiment [5], in experiment [6] and in experiment [7] was inactive.
Take `CNCCc1c[nH]c2ccc(O)cc12`: the outcome in experiment [4], in experiment [5], in experiment [6] and in experiment [7] was inactive.
As for `NC(=NCCC[C@H](N)C(=O)O)N[N+](=O)[O-]`, the outcome in experiment [4], in experiment [5], in experiment [6] and in experiment [7] was inactive.
On to `O=C(O)[C@@H]1CCN1`, for which the result in experiment [4], in experiment [5], in experiment [6] and in experiment [7] was inactive.
